Most compounds without a hit are left out; they make up all but 5.8% or so of the library.
TSHR agonist: qHTS Assay for Agonists of the Thyroid Stimulating Hormone Receptor | HEK293-CNG-TSHR cells (CNG channel as cAMP sensor), membrane potential dye, cAMP | Potency, µM (highest dose often 57.1 µM), usual class: activators | 73,000 compounds, 0.48% hits | AID 926, 2007; active = well fitted activation curve with a large enough effect in the main read-out, with a control signal flat, not every such curve was filed as active; inconclusive = small, poorly fitted or top-dose-only effect, or a change in a side signal; inactive = no such curve, though single readings can be large or run the other way; reference of the percent scale not stated here;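 also: the control signal comes from parental cells without the receptor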
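cAMP rise detected as CNG-channel membrane depolarization by fluorescent dye (emission 590 nm), 30 min after compound, following 60 min dye loading containing 100 uM RO 20-1724 at room temperature. Cells: TSHR/CNG HEK 293, with parental CNG HEK 293 as control.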
Bst PK mod: Pyruvate Kinase; purified pyruvate kinase, luminescence ATP production; ribose 5-phosphate activator present at AC10; Potency, µM; 51,000 compounds, 1.2% hits; in the data active = potency below about 11 µM; inconclusive = mostly about 12 µM to 25 µM;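 the screen sought inhibitors and activators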
HEK293 cAMP ctrl: qHTS Assay for Agonists of the Thyroid Stimulating Hormone Receptor: Activators of Intracellular cAMP Concentrations in Parental HEK 293; parental HEK293 CNG cAMP sensor, membrane potential fluorescence; Potency, µM (top dose mostly 57.1 µM), hits mostly activators; 73,000 compounds, 2.5% hits; also: nearly all actives have a fitted effect of over 55% in size
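Parental HEK 293 cells stably expressing a cAMP-gated CNG channel were loaded with membrane potential dye containing 100 uM RO 20-1724 for 60 min. Compound added for 30 min; depolarization read as fluorescence intensity at 590 nm.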
Luciferase inh: qHTS Assay for Inhibitors of Firefly Luciferase; Luciferin 4-monooxygenase (Photinus pyralis), P08659; purified firefly luciferase, luminescence, 8 min; Potency, µM (highest dose often 57.1 µM), hits mostly inhibitors; 72,000 compounds, 2.2% hits; AID 411, 2009; also: nearly all actives have a fitted effect of over 40% in size
Target sequence (P08659 whole entry, looked up): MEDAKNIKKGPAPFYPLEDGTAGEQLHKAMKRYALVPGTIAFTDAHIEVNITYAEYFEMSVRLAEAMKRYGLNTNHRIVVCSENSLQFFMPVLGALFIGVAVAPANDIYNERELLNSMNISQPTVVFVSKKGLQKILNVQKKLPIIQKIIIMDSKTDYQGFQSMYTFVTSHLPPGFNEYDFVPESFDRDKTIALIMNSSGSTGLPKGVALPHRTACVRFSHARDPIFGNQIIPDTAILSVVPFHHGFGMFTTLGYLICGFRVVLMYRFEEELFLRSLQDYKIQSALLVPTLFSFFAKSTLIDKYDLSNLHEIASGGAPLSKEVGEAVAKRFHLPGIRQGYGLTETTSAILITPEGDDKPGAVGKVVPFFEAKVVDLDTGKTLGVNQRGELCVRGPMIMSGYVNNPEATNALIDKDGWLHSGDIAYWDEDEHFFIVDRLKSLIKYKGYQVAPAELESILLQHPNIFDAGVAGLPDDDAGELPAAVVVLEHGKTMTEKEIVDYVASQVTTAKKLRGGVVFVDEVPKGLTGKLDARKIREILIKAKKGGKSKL
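Luminescence read-out after 8 min at room temperature; enzyme reaction used luciferin plus 10 uM ATP (linear range) in imidazole buffer pH 7.2 with KCl, MgCl2, Tween 20 and BSA. Each sample was run as a titration.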
GBA mod: Glucocerebrosidase. Lysosomal acid glucosylceramidase (Homo sapiens), P04062. purified enzyme, resorufin glucoside fluorescence (screen aimed at inhibitors), 20 min. Potency, µM. 48,000 compounds, 1.1% hits; in the data active = potency below about 15 µM; inconclusive = mostly about 16 µM to 33 µM;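 also: the screen sought inhibitors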
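Normal human glucocerebrosidase (0.2 nM final) was assayed with resorufin β-D-glucopyranoside (30 uM final) in 50mM citric acid/KH2PO4, 10mM sodium taurocholate, 0.01% tween-20, pH 5.9. Compounds were titrated; fluorescence (Ex 548, Em 600) read after 20 min at RT.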
Hits are given with their value; - = inactive; ? = inconclusive; . = no result shown; [ ] = remark or other dose. Unless noted, calls follow the shape of the dose curve; as a rule, active = well fitted curve in the direction sought with a large enough effect; inconclusive = small, poorly fitted or top-dose-only effect, or another doubt; inactive = no such curve, though single readings can be large; an effect the other way counts as inactive or inconclusive.

SMILES	TSHR agonist	Bst PK mod	HEK293 cAMP ctrl	Luciferase inh	GBA mod
CCc1ccc2oc(-c3cc(N)ccc3O)nc2c1	-	1.24	-	1µM	-
CSCC[C@@H](C(=O)O)N(C)C	-[11.4 µM]	.	-[11.4 µM]	-[11.4 µM]	.
O=C(Nc1ccc(F)cc1)N(Cc1ccco1)Cc1cc2cc3c(cc2[nH]c1=O)OCO3	?	3.8	25µM	-	11
Cc1cccc2cc(C#N)c(N3CCN(C)CC3)nc12	?	-	16µM	-	.
Cc1cc(C)c2nc(-c3ccccn3)cc(C(=O)NCc3ccco3)c2c1	?	-	25µM	-	-
COc1ccc(CNc2ncncc2-c2ccccc2Cl)c(OC)c1	?	.	32µM	-[2.29 µM]	.
COc1ccc(C(=O)/C=C/Nc2cccc(C)n2)cc1OC	.	0.63	.	10µM	.
COc1ccc(-n2c(C)cc(C(=O)CSc3nnc(-c4ccoc4C)n3C)c2C)cc1	?	-	31.6µM	-	-
COC(=O)[C@@]1(Cc2ccccc2)[C@H]2c3cc(C(=O)N4CCCC4)n(Cc4ccc(O)c(OC)c4)c3C[C@H]2CN1C(=O)c1ccccc1	?	.	1µM	.	.
COc1ccccc1NC(=O)CSc1nnc(-c2ccccn2)n1Cc1ccco1	.	.	-	-	-
CCN(CC)C(=O)CSc1nnc2sc3ccccc3n12	-	-	-	-	-
COc1ccc(OCCSc2ncccn2)cc1	-	.	-	25µM	-
CCNc1ncc2nc(-c3ccc(Cl)cc3)c(=O)n(Cc3cccs3)c2n1	?	.	?	-[11.4 µM]	.
Cc1cc(C(=O)CSc2nncs2)c(C)n1-c1c(C)n(C)n(-c2ccccc2)c1=O	-	-	-	-	-
COCCn1nnnc1C(c1ccc(OC)cc1)N1CCC(C)CC1 (stereo not given)	-	-	-	-	-
Cc1ccc(C(=O)Nc2ccc3c(c2)CCC3)o1	-	.	-	.	.
FC(F)(F)c1ccc(N2CCN(c3cc(-c4ccccc4)nc4ncnn34)CC2)nc1	?	-	16µM	-	-
Cc1noc(C)c1-c1cncnc1NCc1cccnc1	-	.	-	-[2.29 µM]	.
Cc1ccc(-c2nnc(N3CCN(c4ccccn4)CC3)c3ccccc23)cc1	-	-	-	-	-
Cc1ccc(-c2nnc(-c3ccccc3)o2)cc1Br	.	-	.	-	.
CCOC(=O)c1[nH]c(COC(=O)C2CC(=O)N(Cc3ccccc3)C2)c(C(=O)OCC)c1C (stereo not given)	?	-	25µM	-	-
COc1ccc(CCN(C)CCC[C@@](C#N)(c2cc(OC)c(OC)c(OC)c2)C(C)C)cc1OC	.	.	-	-	.
CCc1nc(C)cn1S(=O)(=O)c1ccc(Cl)c(Cl)c1Cl	?	.	25µM	-	.
Cc1ccc2nc(N3CCN(C)CC3)c(C#N)cc2c1	?	-	?	-	-
CCN(CC)c1ccc(-c2nn3c(-c4n[nH]c5c4CCC5)nnc3s2)cc1	?	-	32µM	-	-
SMILES	TSHR agonist	Bst PK mod	HEK293 cAMP ctrl	Luciferase inh	GBA mod
COc1ncc2ncc(=O)n(Cc3ccc(F)cc3)c2n1	?	.	?	-[11.4 µM]	.
O=C(NCc1cccnc1)c1c[nH]c2cc3c(cc2c1=O)OCCO3	-	-	-	12.6µM	-
O=C(Nc1ccc(NC(=O)c2ccco2)nc1)c1ccccn1	-	.	-	10µM	-
O=S(=O)(Nc1cccnc1)c1ccc(C2CCCCC2)cc1	?	-	25µM	-	-
c1coc(-c2nnc3sc(C4CCCCC4)nn23)c1	.	-	.	-	.
COc1ccc(OCCCSc2ncccn2)cc1	-	.	-	?	.
COC(=O)c1sccc1NC(=O)c1ccc(Br)o1	?	.	4µM	-	.
O=C(Nc1nnc(-c2ccccc2Cl)o1)c1ccco1	?	.	?	13µM	-
COc1ccc(NC(=O)c2cc3ccccn3n2)cc1	-	.	-	6.3µM	.
CC(=O)C1=C(C)NC(SCC(=O)c2ccccc2)=C(C#N)C1CC(C)C (stereo not given)	10µM	-	-	-	-
COc1ccc([C@@H](Nc2ccccn2)c2cc(C(C)(C)C)cc(C(C)(C)C)c2O)cc1	-[11.4 µM]	.	-[11.4 µM]	-[11.4 µM]	.
Cc1ccccc1N1OC2C(=O)N(c3ccc(F)cc3)C(=O)C2C1c1ccccn1 (stereo not given)	?	-	20µM	-	-
COC(=O)c1ccc(Nc2nc(C)cc(=O)[nH]2)cc1	?	-	13µM	-	?
Cc1ccc(CNc2ccc(N3CCOCC3)cc2)s1	-	-	-	13µM	-
O=C(Nc1ccccc1)N1CCCC2(CCN(C(=O)c3cccc(F)c3)CC2)C1	25.1µM	.	-	-[11.4 µM]	.
O=C1C=C[C@@H](O)[C@@H]2[C@H]3C(=O)N(c4ccc(F)cc4F)C(=O)[C@@H]3CC[C@@H]12	-[11.4 µM]	.	-[11.4 µM]	-[11.4 µM]	.
CC(C)CN1CC2(CCN(C(=O)c3ccco3)CC2)C1	?	.	20µM	-[11.4 µM]	.
O=Nc1c2nc3ccccc3n(O)c-2c2ccccc12	-	7.3	-	-	-
c1ccc(-c2nnc(N3CCN(c4ccccn4)CC3)c3ccccc23)cc1	-	-	-	-	14
COc1ccc(C2NC3=C(CCC3)C3(C#N)C(OC)(OC)N=C(N)C23C#N)cc1 (stereo not given)	.	-	.	-	.
Cc1nn2c(-c3ccccc3)nnc2c2ccccc12	?	-	?	-	-
c1ccc(OCCSc2nnc3sc4ccccc4n23)cc1	?	?	?	25µM	-
C[C@@H]1C(=O)O[C@H]2[C@@H](O)[C@@]34[C@H]5C[C@H](C(C)(C)C)[C@@]36[C@H](OC(=O)[C@@H]6O)O[C@@]4(C(=O)O5)[C@@]12O	-	.	-	-[11.4 µM]	.
Cc1cc(/C=N/n2cnnc2)c(C)n1-c1ccc(Cl)cc1Cl	?	.	3.2µM	-	.
Cn1cccc1C(=O)N1CCC2(CCCN(C(c3ccccc3)c3ccccc3)C2)CC1	-	.	-	-[11.4 µM]	.
SMILES	TSHR agonist	Bst PK mod	HEK293 cAMP ctrl	Luciferase inh	GBA mod
CC(C)[C@@H](C)/C=C\[C@@H](C)[C@@H]1CC[C@H]2C3=CC=C4C[C@@H](O)CC[C@]4(C)[C@H]3CC[C@]21C	-[11.4 µM]	.	-[11.4 µM]	-[11.4 µM]	.
CO/N=C(\C(=O)N[C@@H]1C(=O)N2C(C(=O)[O-])=C(C[N+]3(C)CCCC3)CS[C@@H]12)c1csc(N)n1	-	.	-	-	.
COc1ccc(C)cc1NC(=O)CSc1nnc(-c2ccccn2)n1Cc1ccco1	?	-	10µM	-	-
COc1ccc(-c2cc3nc4n(c(=O)c3s2)CCC4)cc1	-	3.8	-	2.5µM	-
Cc1ccc(Cl)cc1N1CCN(Cc2nnnn2C2CCCCC2)CC1	?	-	13µM	-	?
CSc1ccc(S(=O)(=O)Nc2c(C)cccc2C)cc1	?	-	?	-	-
Cc1cc(C)c(C(=O)CSc2nnc(-c3ccccc3Br)o2)cc1C	?	-	16µM	-	-
CN(C)C(=O)c1ccc(-c2nc(Nc3ccccc3)c3ccccc3n2)cc1	20µM	.	-	-[2.29 µM]	.
NCC1CCC(C(=O)O)CC1 (stereo not given)	-	.	-	-	.
NC(=O)c1cc[n+](CC2=C(C(=O)O)N3C(=O)[C@@H](NC(=O)[C@H](c4ccccc4)S(=O)(=O)[O-])[C@@H]3SC2)cc1	-	.	-	-	.
Nc1ncnc2c1ncn2[C@H]1O[C@@H](C(=O)O)[C@@H](O)[C@H]1O	-[11.4 µM]	.	-[11.4 µM]	-[11.4 µM]	.
Cc1c(C(=O)OCCOc2ccccc2)[nH]c2c1C(=O)CCC2	?	?	?	10µM	.
Nc1ccc2nc(-c3ccc(Cl)cc3)[nH]c2c1	-	.	-	4µM	.
O=C(c1ccco1)N1CCC2(CC1)CCN(c1ccccn1)CC2	-	.	-	-[11.4 µM]	.

Screening results deposited in PubChem by National Center for Advancing Translational Sciences (NCATS).
